Screens: PubChem, National Center for Advancing Translational Sciences (NCATS)
HT1080 IDH1KD tx: toxicity to HT-1080 IDH1 knockdown cells (counter line); HT-1080 IDH1 knockdown viability, ATP luminescence, 48 h; Potency, µM (doses to about 46.1 µM), for inactives: at the top dose activity, negative = toxicity, hits mostly cytotoxic; 360,000 compounds, 2% hits;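 note: potency is the fitted concentration of half-maximal effect; 0% = DMSO wells and -100% = cell-free medium wells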
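Viability of IDH1-knockdown HT-1080 fibrosarcoma cells was assessed by CellTiter-Glo after 48 h at 37 °C with titrated compound; concentration-effect curves were classified by fit quality and response size.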
IL1B secr inh: inhibitors of inflammasome signaling (IL-1 beta secretion). activity change, % at 57.5 µM. THP-1 LPS/ATP IL-1B secretion, AlphaLISA, 16 h; hits give low values. 360,000 compounds, 4.7% hits; in the data active = activity change below about -50%; inconclusive = mostly about -30% to -49%; note: % is set by controls: 0 for no effect and ±100 for the full control effect
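Secreted IL-1B measured by AlphaLISA bead assay after 16 h compound exposure of THP-1 cells; compounds (final up to 57.5 uM) added 1 h before LPS (250 ng/mL) and ATP (1.25 mM) stimulation; lower signal means less secretion.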
HepG2 viability: kills HepG2 cells in TGF-b inhibitor counter-screen; HepG2 CAGA-GFP viability, ATP luminescence, 18 h; AID 588856; 410,000 compounds, 0.76% hits; Potency, µM (highest dose often 46.1 µM), without a hit: at the highest dose activity change, negative = cytotoxicity, usual class: cytotoxic; note: potency is the fitted concentration of half-maximal effect
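CellTiter-Glo luminescence gave cytotoxicity after 18 hours at 37 degrees C. The cells were HepG2 CAGA-GFP in 1% FBS DMEM, stimulated with 500 pg/mL TGF-beta after compound addition. %Activity was normalised to no-cell wells (complete cell-killing) and DMSO (no toxicity), and curves were fitted and classified.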
HT1080-NT tox: kills 2HG-producing HT-1080-NT fibrosarcoma cells; HT-1080-NT fibrosarcoma viability, CellTiter-Glo ATP luminescence, 48 h; Potency, µM (titrated, usually from 46.1 µM), for inactives: top-dose activity, negative = less viability, usual class: cytotoxic; AID 686970; 360,000 compounds, 1.6% hits;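 note: NT is the 2HG producing partner of a matched IDH1 knockdown line; potency is the fitted concentration of half-maximal effect; 0% = DMSO-treated cells and -100% = media-only wells without cells; nearly all actives have a fitted effect of over 55% in size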
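Viability by CellTiter-Glo luminescence after 48 h compound exposure at 37C of HT-1080-NT cells (750/well, RPMI, 5% FBS). % activity scaled between DMSO wells and medium-only wells, then curve-fitted and categorized by curve class.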
TGFb inhibitor: inhibitors of TGF-b signaling. HepG2 CAGA-GFP TGF-b/SMAD3 reporter, GFP fluorescence, 18 h; TGF-beta stimulated, 500 pg/mL final. Potency, µM (highest dose often 46.1 µM), inactives show top-dose activity, negative = inhibition, hits mostly inhibitors. 410,000 compounds, 1.2% hits. AID 588855; note: potency is the fitted concentration of half-maximal effect; % is set by controls: 0 for no effect and ±100 for the full control effect; nearly all actives have a fitted effect of over 65% in size
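Using HEPG2 CAGA-GFP reporter cells at 1000 cells/well, we pinned test compounds, stimulated with recombinant TGF-beta (500 pg/mL final) and measured total well GFP after 18 h.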
Giardia kill: kills Giardia lamblia. Giardia lamblia trophozoite viability. activity change, % at 7.66 µM, hits read low. 340,000 compounds, 0.15% hits. AID 540267; in the data active = activity change below about -80%; inconclusive = between about -30% and that limit;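 note: parasites exposed to compound for two days anaerobically before the ATP read; % is set by controls: 0 for no effect and ±100 for the full control effect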
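Luminescent ATP signal served as the viability read-out, measured 15-30 min after adding ATP detection reagent to trophozoites that had been incubated with compounds for 48 hrs at 37 deg C anaerobically at 100 cells/well.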
The depositor's hits bear a star; u = inconclusive; x = no result given; [ ] = dose if it differs, or a comment. In the library only some 6.5% were active in any assay of this set; here they are far more common. Unless noted, calls come from the whole dose curve; as a rule, active = well fitted curve in the direction sought with a large enough effect; inconclusive = small, poorly fitted or top-dose-only effect, or another doubt; inactive = no such curve, though single readings can be large; an effect the other way counts as inactive or inconclusive.

SMILES	HT1080 IDH1KD tx	IL1B secr inh	HepG2 viability	HT1080-NT tox	TGFb inhibitor	Giardia kill
COc1ccccc1N1CCN(C(=O)C2CCCN(c3ncnc4c3nc3n4CCCCC3)C2)CC1 (stereo not given)	-10%	31	-18%	-25%	-26%	-21
Oc1ccccc1CNCC12CC3CC(CC(C3)C1)C2	-26%	-87*	-17%	u	13%	-16
C(=N\Nc1ccc2nncn2n1)/c1ccco1	-2%	35	1%	3%	-4%	8
Cc1ccc(-c2nc3sc(CCNC(=O)c4ccc(F)c(F)c4)c(C)n3n2)cc1	x	x	-28%	x	-29%	x
CCN(CC)CCCNC(=O)c1cc(Nc2ccc(OC)cc2)nc2ccccc12	u	-60*	6%	-28%	21%	8
COc1ccc2nc(C)cc(N3CCN(c4ccccc4)CC3)c2c1	-27%	-65*	-26%	u	u	11
Cc1cc(C)nc(Sc2nc(Nc3ccccc3)nc(Sc3nc(C)cc(C)n3)n2)n1	-26%	-54*	16%	-12%	6%	6
Cc1nc2cc(NCc3ccccc3O)ccc2n1Cc1ccccc1	-23%	-54*	-7%	-20%	0%	-1
CCOc1cc(CNc2ccc(O)cc2)ccc1OCc1ccc(Cl)cc1	x	x	-102%	x	13µM*	x
CCOc1ccc(CN2CCN(CC(O)Cn3c4ccccc4c4ccccc43)CC2)cc1 (stereo not given)	-1%	-1	0%	6%	16%	-14
O=C(CNc1ccc(F)cc1)N/N=C/c1c(O)ccc2ccccc12	10µM*	177	-37%	u	u	-26
O=C(Nc1ccc2nc(-c3ccco3)c(-c3ccco3)nc2c1)N1CCCC1	x	x	-2%	x	u	12
CCOC(=O)c1cc2c(=Cc3ccc(N(C)C)cc3)c3ccccc3n2[n+]1C	8.2µM*	-101*	-39%	u	u	-13
O=C(/C=C/c1cn(-c2ccccc2)nc1-c1ccc2c(c1)OCCO2)NCCO	-3%	-10	-159%	5%	0%	-15
C/C(=N/NC(=O)c1cccs1)c1c(C)[nH]n(-c2nc3ccccc3s2)c1=O	2.6µM*	-2	1µM*	2.3µM*	-27%	u
NNC(=O)c1ccc(CSc2n[nH]c(=O)[nH]c2=O)cc1	-2%	-8	11%	4%	-3%	0
Cc1ccsc1C(=O)N1CCC1(C)C(=O)Nc1cccc(C#N)c1 (stereo not given)	-1%	-11	-14%	0%	-3%	x
Cc1nc(-c2ccccc2)sc1CCNS(=O)(=O)c1ccc(Br)cc1	x	x	-43%	x	11µM*	x
Cc1cccc2c1-c1sc(C(=O)NCCCN3CCN(c4ccccc4F)CC3)cc1CO2	x	x	-43%	x	4%	x
Cc1cccnc1Nc1nc(-c2ccccn2)cs1	1µM*	-111*	-10%	1.3µM*	u	-19
COC(=O)[C@]12CCCCC=C1N(Cc1ccc3c(c1)OCO3)C(=O)[C@H](CC(=O)NCc1cccc(C(F)(F)F)c1)C2	u	-18	x	u	x	x
Cc1cccc(Cn2cc(/C=C/[N+](=O)[O-])c3ccccc32)c1	23µM*	-67*	-61%	u	7.9µM*	-10
COc1ccc(S(=O)(=O)Nc2ccccc2C(F)(F)F)cc1	u	20	4%	-8%	15%	0
Cc1ccc(C2CCN(C(=O)Nc3ccc(F)cc3)C2)cc1 (stereo not given)	1%	-68*	-14%	-3%	12%	-1
CCOc1cc(C(C(=O)NCC2CCCO2)N(C(=O)Cn2nnc3ccccc32)c2ccc(C(C)=O)cc2)ccc1O (stereo not given)	18%	-2	0%	1%	5%	43
SMILES	HT1080 IDH1KD tx	IL1B secr inh	HepG2 viability	HT1080-NT tox	TGFb inhibitor	Giardia kill
O=C(NCc1ccccc1Br)c1ccco1	-1%	-5	9%	12%	20%	1
Cc1cc2c(c(=O)o1)C(c1cccs1)C(C#N)=C(N)O2 (stereo not given)	-2%	-63*	9%	-1%	4%	3
CCOc1ccccc1NC(=O)Nc1ccsc1C(=O)OC	20%	-6	-15%	-3%	-1%	-15
Cn1c(-c2ccccc2)cc2c3no[n+]([O-])c3ccc21	4.1µM*	67	-19%	2.3µM*	u	-24
c1ccc(COc2cccc(-c3cc4nc(NCCc5ccncc5)ccn4n3)c2)cc1	23µM*	-60*	-63%	18µM*	u	x
O=C(N/N=C/c1cc(Br)ccc1O)C(=O)Nc1ccccc1OC(F)(F)C(F)F	0.89µM*	156	-35%	1.4µM*	u	6
COc1cc(C#Cc2c(-c3cncn3C)n(C)c3ccc(-c4ccc(OC)nc4)cc23)cc(OC)c1	-7%	-11	-30%	-22%	u	-20
C=CCOC(=O)C1=C(C)NC(=S)C(C#N)(CC=C)C1c1ccccc1Cl (stereo not given)	8%	0	-38%	0%	11µM*	6
Clc1ccccc1-c1cc2nc(NCCCn3ccnc3)ccn2n1	-4%	-21	-15%	-18%	0%	x
COC(=O)c1cc(NC(=O)c2ccc(Cn3cc(Cl)cn3)o2)cc(C(=O)OC)c1	u	-9	-5%	u	-12%	-13
CCCOc1ccc(CNC(=S)Nc2ccccc2)cc1Cl	-28%	-79*	-20%	-17%	0%	34
Cn1c(/C(C#N)=C(\O)c2ccccc2Cl)nc2ccccc21	-1%	-19	-2%	0%	1%	-9
Cc1ccc(S(=O)(=O)N2CC3(O)CN(C(=O)OC(C)C)N(C(=O)OC(C)C)CC3(OC(=O)Nc3cccs3)C2)cc1 (stereo not given)	-2%	-80*	-38%	-14%	13µM*	x
CC(C(=O)NCc1ccc(F)cc1)c1ccc([N+](=O)[O-])cc1 (stereo not given)	-1%	9	1%	0%	1%	-1
O=C(CCl)N1N=C(c2ccco2)CC1c1ccco1 (stereo not given)	u	-99*	-85%	26µM*	11µM*	12
COc1cccc(C(NC(C)=O)c2nc(-c3ccc(OC)nc3)cs2)c1 (stereo not given)	0%	-74*	-10%	-22%	26%	x
